According to PubChem BioAssay (NCI):
This is part of a sample that, as a whole, favours compounds with a hit. Of some 83,000 tested, about 20% had one in any assay.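 Each cell line was grown in a 96-well plate and treated with one concentration of compound for 48 hours. Values below 10 were considered active.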 Active and inactive are the calls of the source.

Key:
Assay in all cases: NCI-60 one-dose screen, 48 h (100 = growth as untreated, 0 = no growth, -100 = all killed)
Settings in all cases: 10 µM unless noted
[1] = tested on: NCI-H23 lung
[2] = tested on: NCI-H226 lung
[3] = tested on: NCI-H322M lung
[4] = tested on: HOP-62 NSCLC
[5] = tested on: NCI-H460 lung
[6] = tested on: HOP-92 NSCLC
[7] = tested on: NCI-H522 lung
[8] = tested on: A549/ATCC NSCLC
[9] = tested on: 786-0 renal
[10] = tested on: COLO 205 colon

Measured: growth

O=C(C(Br)C(Br)c1ccccc1)C(Br)C(Br)c1ccccc1 (stereo not given)
active: [1] 8.99% | [2] -36.5% | [4] 3.69% | [6] -60.7% | [7] -90.6% | [9] -62.7% | [10] -47.8%
inactive: [3] 84.2% | [5] 64% | [8] 29.4%

C/C(CC(=O)NNc1ccc([N+](=O)[O-])cc1)=N\Nc1ccc([N+](=O)[O-])cc1
inactive: [1] 87.5% | [2] 96.2% | [3] 71.7% | [4] 83% | [5] 27.9% | [6] 90.5% | [7] 60.8% | [8] 56.1% | [9] 55.3% | [10] 48.8%

COc1ccc(OC)c(Nc2nc(-c3c(C)nc4sccn34)cs2)c1
inactive: [1] 69.7% | [2] 65.7% | [3] 93.7% | [4] 75.7% | [5] 62.4% | [6] 97.6% | [7] 78.6% | [8] 74.6% | [9] 101% | [10] 100%

CNCc1cccc2c1OCCOCCOCCC(C)S(=O)(=O)c1ccc(cc1)-c1cnc(N)c(n1)C(=O)N2 (stereo not given)
inactive: [1] 77.9% | [2] 31.6% | [3] 67% | [4] 37.7% | [5] 11.2% | [6] 80.3% | [7] 34.4% | [8] 33% | [9] 10.6% | [10] 33.7%

CC1(C)C(N(O)C(=O)Nc2ccc(Cl)cc2)N(c2ccc(Cl)cc2)C(=O)N1CC(=O)N/N=C/C=C/c1ccc([N+](=O)[O-])o1 (stereo not given)
active: [1] 3.01% | [5] -13.1% | [6] -30.9% | [7] -88.5% | [8] 6.98% | [9] -48.9% | [10] -81.3%
inactive: [2] 25.8% | [3] 49% | [4] 36.8%

CSC1=NC(=Nc2c(C)cccc2C)C2(CCC(C(C)(C)C)CC2)N1c1ccc(Cl)cc1 (stereo not given)
inactive: [1] 48.6% | [2] 48.6% | [3] 64.8% | [4] 42% | [5] 16% | [6] 62.7% | [7] 48.2% | [8] 30.5% | [9] 51.1% | [10] 40.8%

C/C(=N\OC(=O)Nc1ccccc1)c1ccccc1
inactive: [1] 105% | [2] 95.2% | [3] 99.1% | [4] 118% | [5] 103% | [6] 126% | [7] 98.6% | [8] 88.3% | [9] 99.3% | [10] 114%

CCOC(=O)c1ccc(N(CCC(=O)O)C(C)=O)cc1
inactive: [1] 111% | [2] 102% | [3] 92.1% | [4] 108% | [5] 111% | [6] 96.2% | [7] 95% | [8] 104% | [9] 104% | [10] 119%

CCc1ccc(-c2ccc(NC3CCCCCC3)nn2)cc1S(N)(=O)=O
inactive: [1] 106% | [2] 104% | [3] 110% | [4] 120% | [5] 104% | [6] 94.2% | [7] 87.7% | [8] 98.2% | [9] 103% | [10] 115%

Oc1c(-c2cc(C(F)(F)F)[nH]n2)cc(Cl)c(OCc2ccc(Cl)cc2)c1-c1ccc(Cl)c(C(F)(F)F)c1
inactive: [8] 11.6%
active: [1] 6% | [2] -13.2% | [3] 8.73% | [4] -20.9% | [5] 7.68% | [6] -12.1% | [7] -2.6% | [9] -21.4% | [10] -38.8%

CCCCc1n(Cc2ccc3ccccc3n2)cc[n+]1Cc1ccc2ccccc2n1
active: [1] 4.77% | [6] 4.31% | [10] -34.4%
inactive: [2] 26.7% | [3] 41.4% | [4] 25.2% | [5] 16.5% | [7] 10% | [8] 44.8% | [9] 56.9%

O=C1OCC2=C1C(c1ccc(Cl)c(Cl)c1)c1cc3c(cc1N2CCO)CCC3 (stereo not given)
inactive: [1] 31.5% | [2] 24% | [3] 42% | [4] 38.9% | [6] 82% | [8] 21.6% | [9] 27.5%
active: [5] 5.49% | [7] -14.8% | [10] 6.1%
